Consider 3 compounds from PubChem BioAssay AID1727 (National Center for Advancing Translational Sciences (NCATS), 2009).

Structures are written as SMILES. The source made the active and inactive calls. Calls come from the whole dose curve; as a rule, active = well fitted curve in the direction sought with a large enough effect; inactive = no such curve, though single readings can be large or run the other way.

Chain of Epidermal growth factor receptor (Homo sapiens) (P00533 whole entry L858R, looked up): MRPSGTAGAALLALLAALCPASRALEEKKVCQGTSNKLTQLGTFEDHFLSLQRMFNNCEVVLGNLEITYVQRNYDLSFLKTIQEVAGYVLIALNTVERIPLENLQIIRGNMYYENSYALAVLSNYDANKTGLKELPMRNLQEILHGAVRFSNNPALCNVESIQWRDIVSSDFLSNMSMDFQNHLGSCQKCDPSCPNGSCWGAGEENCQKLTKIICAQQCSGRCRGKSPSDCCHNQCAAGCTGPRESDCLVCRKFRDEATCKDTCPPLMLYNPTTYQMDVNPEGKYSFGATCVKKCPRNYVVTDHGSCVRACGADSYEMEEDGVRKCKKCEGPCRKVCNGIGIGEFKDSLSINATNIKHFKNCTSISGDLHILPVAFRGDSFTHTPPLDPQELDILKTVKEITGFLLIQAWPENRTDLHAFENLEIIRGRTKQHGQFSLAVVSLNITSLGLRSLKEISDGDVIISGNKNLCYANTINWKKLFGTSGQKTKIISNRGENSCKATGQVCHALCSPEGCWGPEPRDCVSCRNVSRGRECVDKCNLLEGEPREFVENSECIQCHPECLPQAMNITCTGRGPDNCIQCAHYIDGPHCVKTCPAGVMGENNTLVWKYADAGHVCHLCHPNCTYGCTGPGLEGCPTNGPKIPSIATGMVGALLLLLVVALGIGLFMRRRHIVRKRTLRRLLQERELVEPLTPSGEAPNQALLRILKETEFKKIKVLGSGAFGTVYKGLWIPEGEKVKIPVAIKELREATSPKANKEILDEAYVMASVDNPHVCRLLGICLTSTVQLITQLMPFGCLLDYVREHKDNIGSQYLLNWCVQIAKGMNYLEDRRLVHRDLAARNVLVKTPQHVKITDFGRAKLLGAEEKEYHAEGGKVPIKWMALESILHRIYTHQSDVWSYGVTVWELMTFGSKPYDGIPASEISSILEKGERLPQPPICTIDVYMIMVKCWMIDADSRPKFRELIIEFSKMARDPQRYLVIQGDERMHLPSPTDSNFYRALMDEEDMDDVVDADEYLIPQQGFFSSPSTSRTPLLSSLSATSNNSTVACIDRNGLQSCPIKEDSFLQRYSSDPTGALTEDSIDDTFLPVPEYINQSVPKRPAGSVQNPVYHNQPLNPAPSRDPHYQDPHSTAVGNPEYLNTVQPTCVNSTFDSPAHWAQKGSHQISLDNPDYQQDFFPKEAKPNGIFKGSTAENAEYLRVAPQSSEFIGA

The experiment concerns the target Epidermal growth factor receptor (Homo sapiens) (UniProt P00533). As to the kind of experiment: Assay for Inhibitors of the ERK Signaling Pathway using a Homogeneous Screening Assay: EGFR L858R Kinase Inhibition. As to conditions: EGFR L858R kinase biochemical inhibition assay; series mostly up to 65.8 µM; activity, negative = inhibition: at the top concentration. An excerpt:
qHTS Assay for Inhibitors of the ERK Signaling Pathway using a Homogeneous Screening Assay
NIH Chemical Genomics Center [NCGC]
NIH Molecular Libraries Screening Centers Network [MLSCN]
Assay Submitter (PI): Dr. Wei Zheng, NCGC/NIH
The Ras/extracellular-signal-regulated kinase (ERK) mitogen activated protein (MAP) kinase signaling pathway (ERK1/2 cascade) plays is a key role in transmitting signals from the cell surface to the nucleus (Nishida and Gotoh 1993; Chang and Karin, 2001). The cascade is initiated by the small G-protein Ras, which recruits Raf […], where activation occurs. Alternatively, this pathway can be activated by elevating intracellular cAMP.
Activation of the ERK pathway is essential in increased cell division and cell survival. Sustained and constitutive activation of the ERK pathway, however, has been linked to uncontrolled cell proliferation, increased cell survival, and tumor progression. Thus, the ERK has been as an attractive target for cancer chemotherapy in the past few years (Sebolt-Leopold and Herrera, 2004). Given its physiological and pathological importance, assessment of ERK phosphorylation has been broadly performed in both basic research and drug discovery. Most assays for the measurement of ERK phosphorylation use the antibody-based detection methods, such as western blot and ELISA. These assays require multiple reagent additions with cell wash steps and are not suitable for high-throughput screening.
The current cell-based ERK phosphorylation assay was performed using AlphaScreen platform. AlphaScreen is a two bead-based proximity-dependent chemical energy transfer luminescent assay platform. The assay reagents (ERK SureFire(TM) kit) were supplied from TGR BioSciences (Australia). […]
The HTRF kinase assay (components supplied as kit by Cisbio) was chosen for the EGFR and EGFR mutant enzyme assays that applied the time resolved fluorescence resonance energy transfer (TR-FRET) principle. […]
Regarding `CN1CCN(c2cccc3c2C(=O)c2ccccc2C3=O)CC1`, the “activity, negative = inhibition” value was 8.93% (inactive).
For `CCn1nc(-c2ccccc2)nc2c(=O)n(C)c(=O)nc1-2`, the “activity, negative = inhibition” value is -0.966% [at 21.9 µM] (inactive).
On to `Cc1nc2c(=O)n(C)c(=O)nc-2n(C)n1`, for which the “activity, negative = inhibition” value is 11.6% (inactive).
